{"source": "PubChem BioAssay AID651635", "about": "(National Center for Advancing Translational Sciences (NCATS), 2012)", "note": "About 1,900 (0.47%) of roughly 400,000 compounds were called active. About 14% were inconclusive and are not listed. Calls follow the shape of the dose curve; as a rule, active = well fitted cell-killing curve with a large enough effect; inconclusive = small, poorly fitted or top-dose-only effect, or effect the other way; inactive = no such curve, though single readings can be large or run the other way. Shown is part of a subset that was picked to be rich in actives. Potency is read from the fitted curve at half-maximal effect.", "data": [{"test": "Viability Counterscreen for Primary qHTS for Inhibitors of ATXN expression; also: nearly all actives have a fitted effect of over 40% in size", "conditions": "S2 cells (HEK-293 line with an ATXN2-luciferase reporter) viability, CellTiter-Fluor protease fluorescence, 24 h; series mostly up to 56.7 µM; activity change, negative = cytotoxicity: at the top concentration", "values": [{"smiles": "CC(C)C[C@H]1CNC(=O)C(=O)N1C[C@@H]1CCCN1C[C@H](Cc1ccccc1)N1C[C@H](CC(C)C)N(CC2CCCCCC2)C(=O)C1=O", "activity change, negative = cytotoxicity": "-13.6% (inactive)"}, {"smiles": "COc1cc(C(=O)N2CCC(c3ccncc3)CC2)cc(OC)c1OC", "activity change, negative = cytotoxicity": "-4.24% (inactive)"}, {"smiles": "COc1ccccc1-c1ccnc(-n2ncc(C(=O)NCCCN3CCOCC3)c2C)n1", "activity change, negative = cytotoxicity": "-0.273% (inactive)"}, {"smiles": "COc1ccc(NC(=O)C/C(C)=N/NC(=O)c2cnccn2)cc1Cl", "activity change, negative = cytotoxicity": "-13.5% (inactive)"}, {"smiles": "Oc1[nH]c2ccccc2c1N=Nc1c(F)c(F)c(F)c(F)c1F", "activity change, negative = cytotoxicity": "-34.7% (inactive)"}, {"smiles": "OCC1CCCN(c2nc3cc4c(cc3cc2CNCc2cccs2)OCO4)C1", "note": "(configuration not stated)", "activity change, negative = cytotoxicity": "-16.8% (inactive)"}, {"smiles": "NC(=O)C1(Nc2ccccc2Cl)CCCC1", "activity change, negative = cytotoxicity": "-14.6% (inactive)"}, {"smiles": "Cc1ccc(/C=N/NC(=O)C2=NNC(c3ccccc3)(c3ccccc3)C2)c(O)c1", "activity change, negative = cytotoxicity": "-18.9% (inactive)"}, {"smiles": "Cc1ccc(S(=O)(=O)c2nc(-c3cccs3)oc2NCc2cccnc2)cc1", "activity change, negative = cytotoxicity": "-13.9% (inactive)"}, {"smiles": "O=C1NC[C@H](Cc2ccc(O)cc2)N(C[C@@H]2CCCN2C[C@H](Cc2ccccc2)N2C[C@H](Cc3ccccc3)N(CC3CCCCC3)C(=O)C2=O)C1=O", "activity change, negative = cytotoxicity": "-28.5% (inactive)"}, {"smiles": "O=C(c1cn(CC2CCCN(Cc3cc4ccccc4s3)C2)nn1)N1CCCC1", "note": "(configuration not stated)", "activity change, negative = cytotoxicity": "-16.3% (inactive)"}, {"smiles": "Cc1cc(C)c2oc(C(=O)Nc3ccc(S(=O)(=O)N4CCCCCC4)cc3)cc(=O)c2c1", "activity change, negative = cytotoxicity": "-26.3% (inactive)"}, {"smiles": "CCc1nc2c(OCc3ccc(F)c(F)c3)cccn2c1N(C)C(=O)c1ccco1", "activity change, negative = cytotoxicity": "-26% (inactive)"}, {"smiles": "COc1ccc(C2CC(c3cccc(OC)c3)=NN2c2ccc(S(N)(=O)=O)cc2)cc1", "note": "(configuration not stated)", "activity change, negative = cytotoxicity": "-3.55% (inactive)"}, {"smiles": "COC(=O)c1ccc2nc(-c3ccc(OC)c(OC)c3)c(Cc3ccccc3)n2c1", "activity change, negative = cytotoxicity": "-38.4% (inactive)"}, {"smiles": "Cc1ccc(-c2cnc(C(O)c3cc(Cl)cc(Cl)c3)[nH]2)cc1", "note": "(configuration not stated)", "activity change, negative = cytotoxicity": "-36.4% (inactive)"}, {"smiles": "COc1ccc2c(c1OC)C(=O)OC2Nc1nc(-c2ccccc2)cs1", "note": "(configuration not stated)", "Potency": "20 µM (active)"}, {"smiles": "CCc1ccc2c(c1)NC(=O)C2(C)Cc1ccc(OC(F)(F)F)cc1", "note": "(configuration not stated)", "Potency": "20 µM (active)"}, {"smiles": "CCOC(=O)N1CCC(N2CCOc3ccc(CN4CCC(O)(c5cccnc5)CC4)cc3C2)CC1", "activity change, negative = cytotoxicity": "-3.39% (inactive)"}, {"smiles": "CCCS(=O)(=O)NCc1c(C)ncc2c1CCN(C(=O)c1ccc(F)c(F)c1)C2", "activity change, negative = cytotoxicity": "-6.2% (inactive)"}, {"smiles": "CCS(=O)(=O)Nc1cc(C(=O)N2C[C@@H](C)O[C@@H](C)C2)c2c(c1)nc(-c1ccccc1)n2C", "activity change, negative = cytotoxicity": "-11.8% (inactive)"}, {"smiles": "CCCCNC(=O)C(C)N(CCN(C)C)C(=O)CCCCCN1C(=O)NC(c2ccc(Cl)cc2)C(C(=O)OCc2ccccc2)=C1C", "note": "(configuration not stated)", "Potency": "22.4 µM (active)"}, {"smiles": "O=C(OCC(O)CO)c1ccccc1Nc1ccnc2c(C(F)(F)F)cccc12", "note": "(configuration not stated)", "activity change, negative = cytotoxicity": "8.14% (inactive)"}, {"smiles": "CC1(C(=O)NS(=O)(=O)c2ccc3ccccc3c2)CCN1C(=O)C1(c2ccc(Cl)cc2)CCC1", "note": "(configuration not stated)", "activity change, negative = cytotoxicity": "-0.293% (inactive)"}, {"smiles": "C/C(CC1CC(C)(C)OC1=O)=N/Nc1nc(-c2ccccc2)cs1", "note": "(configuration not stated)", "Potency": "inactive"}, {"smiles": "COc1ccc(C(N)c2csc(NC(=O)Nc3cccc(C(F)(F)F)c3)n2)cc1", "note": "(configuration not stated)", "Potency": "17.8 µM (active)"}, {"smiles": "CCc1nc2c(OCc3cccc(OC)c3)cccn2c1N(C)C(=O)C(C)C", "activity change, negative = cytotoxicity": "-8.7% (inactive)"}, {"smiles": "Cc1cc(NC(=O)C2CCC(CNS(=O)(=O)c3ccc(Br)s3)CC2)ccc1Br", "note": "(configuration not stated)", "Potency": "35.5 µM (active)"}, {"smiles": "COC(=O)c1ccccc1C(=O)NCc1nc(N2CCCC2)c2cccc(C)c2n1", "activity change, negative = cytotoxicity": "-14.5% (inactive)"}, {"smiles": "CCCCOCCOC(=O)c1cccnc1", "activity change, negative = cytotoxicity": "-20% (inactive)"}, {"smiles": "Cc1cccc(CS(=O)(=O)c2ncc(Cl)c(C(=O)Nc3ccc(F)cc3)n2)c1", "Potency": "31.6 µM (active)"}, {"smiles": "C#Cc1ccc(NC(=O)C2(C)CCN2C(=O)Cc2ccc(-c3ccccc3)cc2)cc1", "note": "(configuration not stated)", "activity change, negative = cytotoxicity": "-21.5% (inactive)"}, {"smiles": "C/C(=N\\NC(=O)c1ccccc1F)c1ccccn1", "Potency": "7.94 µM (active)"}, {"smiles": "CCCOc1ccc(F)cc1-c1cc(C(=O)Nc2ccc(F)c(Cl)c2)[nH]n1", "activity change, negative = cytotoxicity": "-38.1% (inactive)"}, {"smiles": "O=C(NC(=O)c1ccccc1)Nc1ccccc1O", "activity change, negative = cytotoxicity": "-5.19% (inactive)"}, {"smiles": "CCOc1ccc(NC(=O)c2nc(SCC)ncc2Cl)cc1", "activity change, negative = cytotoxicity": "-16.9% (inactive)"}, {"smiles": "C=CC[C@H](CC(=O)OC(C)(C)C)C(=O)OC[C@H]1CCCN1C(=O)[C@H](CC=C)CC(=O)N(CCO)Cc1ccccc1", "Potency": "inactive"}, {"smiles": "CCOc1ccc(NC(=O)CSc2nc3ccccc3c(=O)n2Cc2cccs2)cc1", "activity change, negative = cytotoxicity": "-15.2% (inactive)"}, {"smiles": "Cc1c(O)cc2c(c1C)O[C@](C)(CCC[C@H](C)CCC[C@H](C)CCCC(C)C)CC2", "activity change, negative = cytotoxicity": "-6.32% (inactive)"}, {"smiles": "CC(=O)Nc1cncc(-c2ccccc2CO)n1", "activity change, negative = cytotoxicity": "-8.75% (inactive)"}, {"smiles": "C=CCC[C@H](Cc1ccc(F)cc1)C(=O)OC[C@@H](NC(=O)[C@@H](CC=C)CC(=O)N[C@H](CO)Cc1ccccc1)C(C)(C)C", "Potency": "31.6 µM (active)"}, {"smiles": "COc1ccc(NC(=O)C2CCC(CNS(=O)(=O)c3csc(C(N)=O)c3)CC2)cc1OC", "note": "(configuration not stated)", "activity change, negative = cytotoxicity": "4.18% (inactive)"}, {"smiles": "COc1ccc(CS(=O)/C(Cl)=C(/Cl)C(=O)Nc2ccc(OC)nc2)cc1", "note": "(configuration not stated)", "Potency": "1.89 µM (active)"}, {"smiles": "O=C(NCCN1CCOCC1)c1cnn(-c2nccc(-c3cccs3)n2)c1C1CC1", "activity change, negative = cytotoxicity": "-8.87% (inactive)"}, {"smiles": "C=CCC[C@@H](Cc1ccc(F)cc1)C(=O)OC[C@H](Cc1c[nH]c2ccccc12)NC(=O)[C@@H](CC=C)CC(=O)N(CCO)Cc1ccccc1", "Potency": "5.62 µM (active)"}, {"smiles": "COc1ccc(-n2c(CNC(=O)c3cc(C(F)(F)F)ccc3Cl)nnc2SC)cc1", "activity change, negative = cytotoxicity": "-11.2% (inactive)"}, {"smiles": "CC(=O)OC[C@H]1O[C@@H](O[C@H]2[C@H](O)[C@@H](OC(=O)c3ccccc3C(=O)O)[C@H](O)O[C@@H]2COC(C)=O)[C@H](O)[C@@H](OC(=O)c2ccccc2C(=O)O)[C@@H]1O", "activity change, negative = cytotoxicity": "-4.22% (inactive)"}, {"smiles": "CCCCS(=O)(=O)c1oc(-c2cccs2)nc1S(=O)(=O)c1ccccc1", "Potency": "3.16 µM (active)"}, {"smiles": "COC(=O)c1ccc2c(c1)N(CC(=O)Nc1ccc(C)c(C)c1)C(=O)c1ccccc1S2", "activity change, negative = cytotoxicity": "-26.8% (inactive)"}, {"smiles": "CCCc1ccc(C(O)c2ncc(-c3cccc(OC)c3)[nH]2)cc1", "note": "(configuration not stated)", "activity change, negative = cytotoxicity": "-15.1% (inactive)"}, {"smiles": "CCOc1ccc(-n2nc3ccc(NC(=O)c4ccc(OC)c(Cl)c4)cc3n2)cc1", "activity change, negative = cytotoxicity": "-8.21% (inactive)"}, {"smiles": "COc1ccc(COC[C@H](CC(C)C)N2CCN(C(=O)c3cccc(C(F)(F)F)c3)CCC2=O)cc1", "activity change, negative = cytotoxicity": "-37% (inactive)"}, {"smiles": "O=C(OCc1cn([C@@H]2C[C@H](c3ccc(Cl)cc3)N(Cc3cccs3)C[C@H]2O)nn1)c1ccccc1", "activity change, negative = cytotoxicity": "-17.8% (inactive)"}, {"smiles": "COc1ccc(CCCNC(=O)C2Cc3c(-c4cccc(C(N)=O)c4)ccnc3O2)cc1", "note": "(configuration not stated)", "activity change, negative = cytotoxicity": "-25.5% (inactive)"}, {"smiles": "CCOC(=O)Cc1ccc(NC(=O)Nc2c[nH]c(=O)[nH]c2=O)cc1", "activity change, negative = cytotoxicity": "-20.1% (inactive)"}, {"smiles": "CCc1nc2c(OCc3ccc(Cl)cc3Cl)cccn2c1N(C)C(=O)C(C)C", "Potency": "22.4 µM (active)"}, {"smiles": "CCOC(=O)c1c(-c2ccc(-c3ccccc3)cc2)csc1NC(=O)CCC(=O)O", "activity change, negative = cytotoxicity": "-35.3% (inactive)"}, {"smiles": "CCOC(=O)N(C)c1c(CC)nc2c(OCc3ccccc3C(=O)OC)cccn12", "activity change, negative = cytotoxicity": "-37.6% (inactive)"}, {"smiles": "CCOC(=O)[C@]12CCCC=C1N(Cc1ccc3c(c1)OCO3)C(=O)[C@H](CC(=O)NCc1cccs1)C2", "activity change, negative = cytotoxicity": "-20.6% (inactive)"}, {"smiles": "CC(=O)N1Cc2cc(C(=O)NCc3cccc(F)c3)nc(-c3cccc(C4=CCCC4)c3)c2[C@H]1CCO", "activity change, negative = cytotoxicity": "-32.4% (inactive)"}, {"smiles": "FC(F)(F)c1cccc(-c2cn[nH]c2C2CCCN(Cc3cccn3-c3ccccn3)C2)c1", "note": "(configuration not stated)", "activity change, negative = cytotoxicity": "-20.2% (inactive)"}, {"smiles": "CCC(CO)Oc1cc(NC(=O)c2ccc(Cl)cc2)c2ncn(C(C)C)c2c1", "note": "(configuration not stated)", "activity change, negative = cytotoxicity": "-15.2% (inactive)"}]}]}
